{"source": "PubChem BioAssay (NCI)", "note": "Values joined by “and” are separate entries in the source; they are usually repeats but may differ in a detail not shown here. Equal values may be shown once. The panel holds about 83,000 compounds, 20% with a hit somewhere; the sample as a whole holds those more often.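 How to read the values: 0–100, growth inhibition (40 = 60% inhibited); 0, no net growth; -100 to 0, cell death (-40 = 40% of starting cells died; -100 = all dead).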 Active and inactive are the calls of the source. The calls were made as follows: active = growth percent below 10; inactive = the rest."}
{"test_system": "MDA-MB-468 breast", "experiment": "NCI-60 one-dose screen, 48 h (100 = growth as untreated, 0 = no growth, -100 = all killed)", "settings": "10 µM unless noted"}
{"molecule": "c1ccc(-c2n(Cc3ccc4ccccc4c3)c3c4ccccc4c4ccccc4c3[n+]2Cc2ccc3ccccc3c2)cc1", "growth": "-75.5% (active)"}
{"molecule": "CCCCCCCCCCCCCCCCCCOc1ccccc1CC(=O)NCC[N+](C)(C)C", "growth": "19% (inactive)"}
{"molecule": "CN(C)CC1C(=O)O[C@H]2[C@H]1CC/C(COC(=O)c1cc3ccccc3[nH]1)=C\\CC[C@@]1(C)O[C@@H]21", "note": "(stereo not given in full)", "growth": "-59.8% (active)"}
{"molecule": "Cc1cccc(N2C(=O)/C(=C/C(Cl)=C/c3ccc([N+](=O)[O-])cc3)SC2=S)c1C", "growth": "11.6% (inactive)"}
{"molecule": "COc1ccc2c(c1)c(-c1nn3cc(-c4cccs4)nc3s1)cn2C", "growth": "71.5% (inactive)"}
{"molecule": "CCCCn1c(C(=O)c2c[nH]c3ccccc23)n[nH]c1=S", "growth": "109% (inactive)"}
{"molecule": "BrCCCOc1ccc(Oc2ccc(OCCCBr)cc2)cc1", "growth": "97.5% (inactive)"}
{"molecule": "CCN(CC)CCNCC(O)Cc1ccc(OC)cc1", "note": "(stereo not given)", "growth": "105% (inactive)"}
{"molecule": "C1CNC(C2=NCCN2)=N1", "growth": "-26.9% (active)"}
{"molecule": "CC(=O)c1ccc(NC(=O)CSc2nnc(-c3cc(-c4ccc(Cl)cc4)nc4ccccc34)o2)cc1", "growth": "115% (inactive)"}
{"molecule": "CN1CCN(Cc2ccc(NC(=O)c3cncc(C#Cc4cncc5nccnc45)c3)cc2C(F)(F)F)CC1", "growth": "87% (inactive)"}
{"molecule": "COc1ccc(OC)c(C(=O)Nc2cccc(-c3cc(=O)c4ccccc4o3)c2)c1", "growth": "92.9% (inactive)"}
{"molecule": "Cc1c2cnccc2c(C)c2c1c1cc(CO)ccc1n2C", "growth": "-65.7% (active)"}
{"molecule": "OC(CC(c1ccccc1)c1cccc2ccccc12)(c1ccccc1)c1ccccc1", "note": "(stereo not given)", "growth": "86.3% (inactive) and 84.5% (inactive)"}
{"molecule": "CCCC(=O)NC(c1ccc2c(c1)OCO2)c1ccc2cccnc2c1O", "note": "(stereo not given)", "growth": "-16% (active)"}
{"molecule": "COc1ccccc1/C=C1\\Oc2cc(OCCCN3CCCC3)ccc2C1=O", "growth": "85.9% (inactive)"}
{"molecule": "COc1cccc(CC(C)=C(c2ccc(OCCN3CCCCC3)cc2)c2ccc(OCCN3CCCCC3)cc2)c1", "growth": "-82.8% (active)"}
{"molecule": "COc1ccc(/C(C#N)=C/c2nc3c(N4CCOCC4)nc(Cl)nc3n2C)cc1OC", "growth": "-20.9% (active)"}
{"molecule": "Cn1cc(-c2noc(-c3cn(C)c4ncccc34)n2)c2cc(Cl)ccc21", "growth": "91.3% (inactive)"}
{"molecule": "CC(=O)c1cccc(NS(=O)(=O)c2ccc(C)cc2)c1", "growth": "77.3% (inactive)"}
{"molecule": "C#CC(C)(O)[C@@H]1C[C@H](CC(=O)O)C1(C)C", "note": "(stereo not given in full)", "growth": "114% (inactive)"}
{"molecule": "COc1cc(/C=N/n2cnc3oc(-c4ccccc4)cc3c2=N)cc(CN2CCOCC2)c1O", "growth": "83.2% (inactive)"}
{"molecule": "CCOC(=O)c1nc(Nc2ccc(C(C)=O)cc2)sc1C", "growth": "96.9% (inactive)"}
{"molecule": "NC(N)=NN=C(c1ccccc1)c1ccccc1", "growth": "-31.3% (active)"}
{"molecule": "CNCC[C@H](Oc1cccc2ccccc12)c1cccs1", "growth": "82% (inactive)"}
{"molecule": "O=C(O)CCCCCCCCCCCCCCC(=O)O", "growth": "95.6% (inactive)"}
{"molecule": "C=C(C)[C@@H]1CC[C@]2(C)[C@H](CC=C3[C@@H]4[C@@H](C)[C@H](C)CC[C@]4(C(N)=O)CC[C@]32C)[C@@]1(C)CCC#N", "growth": "0.182% [100 µM] (active)"}
{"molecule": "CNC(=O)c1cc(Oc2cccc3nc(NC(=O)Nc4cc(C(F)(F)F)cc(C(F)(F)F)c4)ccc23)ccn1", "growth": "32% (inactive)"}
{"molecule": "COc1ccc2c(c1)-c1c(c3cc(OC)ccc3n(CCN(C)C)c1=O)C2=O", "growth": "46% (inactive)"}
{"molecule": "NC(=O)CCCN1C/C(=C\\c2ccccc2)C(=O)c2ccccc21", "growth": "90.8% (inactive)"}
{"molecule": "C/C=C(/C)C(=O)OC1C=C(CO)C(=O)C(OC(=O)C(C)(O)C(C)Cl)C1C(C)C", "note": "(stereo not given)", "growth": "-51.9% (active)"}
{"molecule": "CC(C)OC(=O)Nc1ccc(-c2nc(-c3cccc(OCCN4CCOCC4)c3)c(-c3ccnc(Br)c3)[nH]2)cc1", "growth": "-1.08% (active)"}
{"molecule": "C=C1C(=O)O[C@H]2[C@H]1CC/C(COC(=O)c1cn(C)c3ccccc13)=C\\CC[C@@]1(C)O[C@@H]21", "growth": "-66.4% (active)"}
{"molecule": "COc1ccc(Br)c2c1C(=O)CC2", "growth": "107% (inactive)"}
{"molecule": "O=S(=O)(NCCNc1nccc(-c2c(-c3ccc(F)cc3)nc3sccn23)n1)c1ccc2ccccc2c1", "growth": "76.4% (inactive)"}
{"molecule": "O=C(Nc1cccc(C(F)(F)F)c1)N1CCN(c2cc(-c3cn(-c4ccccc4)nc3-c3cccc(O)c3)ccn2)CC1", "growth": "32.5% (inactive)"}
{"molecule": "Cc1ccc(S(=O)(=O)c2ccc3[nH]c(=O)[nH]c(=O)c3c2)cc1", "growth": "102% (inactive)"}
{"molecule": "Cc1ccc(C(=O)c2ccc(CC(=O)NN3C(=O)c4ccccc4C3=O)n2C)cc1", "growth": "93% (inactive)"}
{"molecule": "CCOc1ccc2nc(NC(=O)c3ccc(C(F)(F)F)cc3)sc2c1", "growth": "111% (inactive)"}
{"molecule": "COc1cccc(C2CC(=O)Nc3cc4c(cc32)CCC4)c1OC", "note": "(stereo not given)", "growth": "-2.82% (active)"}
